# Hit rate of the full screen: of about 60,000 compounds, about 210 (0.35%) were called active. For the sample, actives were picked, then their nearest neighbours and some compounds at random. Unmarked numbers belong to inactive results.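 Rule for the calls: active = inhibition above the screen-wide mean inhibition plus 3 SD (cut at about 18% in these data); inactive = the rest.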
# Molecular target: Rho-associated protein kinase 2 (Homo sapiens) (UniProt O75116)
# Assay: ROCK2 enzymatic activity blockers – biochemical, high-throughput, luminescence, primary screen (AID 604);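 note: plate controls were DMSO wells for no effect and Y-27632 control wells after no-enzyme background subtraction for full effect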
# Details: purified ROCK2, Kinase-Glo ATP depletion luminescence; at 6 µM; hits give high values
# Sequence of Rho-associated protein kinase 2 (Homo sapiens) (O75116 whole entry, looked up): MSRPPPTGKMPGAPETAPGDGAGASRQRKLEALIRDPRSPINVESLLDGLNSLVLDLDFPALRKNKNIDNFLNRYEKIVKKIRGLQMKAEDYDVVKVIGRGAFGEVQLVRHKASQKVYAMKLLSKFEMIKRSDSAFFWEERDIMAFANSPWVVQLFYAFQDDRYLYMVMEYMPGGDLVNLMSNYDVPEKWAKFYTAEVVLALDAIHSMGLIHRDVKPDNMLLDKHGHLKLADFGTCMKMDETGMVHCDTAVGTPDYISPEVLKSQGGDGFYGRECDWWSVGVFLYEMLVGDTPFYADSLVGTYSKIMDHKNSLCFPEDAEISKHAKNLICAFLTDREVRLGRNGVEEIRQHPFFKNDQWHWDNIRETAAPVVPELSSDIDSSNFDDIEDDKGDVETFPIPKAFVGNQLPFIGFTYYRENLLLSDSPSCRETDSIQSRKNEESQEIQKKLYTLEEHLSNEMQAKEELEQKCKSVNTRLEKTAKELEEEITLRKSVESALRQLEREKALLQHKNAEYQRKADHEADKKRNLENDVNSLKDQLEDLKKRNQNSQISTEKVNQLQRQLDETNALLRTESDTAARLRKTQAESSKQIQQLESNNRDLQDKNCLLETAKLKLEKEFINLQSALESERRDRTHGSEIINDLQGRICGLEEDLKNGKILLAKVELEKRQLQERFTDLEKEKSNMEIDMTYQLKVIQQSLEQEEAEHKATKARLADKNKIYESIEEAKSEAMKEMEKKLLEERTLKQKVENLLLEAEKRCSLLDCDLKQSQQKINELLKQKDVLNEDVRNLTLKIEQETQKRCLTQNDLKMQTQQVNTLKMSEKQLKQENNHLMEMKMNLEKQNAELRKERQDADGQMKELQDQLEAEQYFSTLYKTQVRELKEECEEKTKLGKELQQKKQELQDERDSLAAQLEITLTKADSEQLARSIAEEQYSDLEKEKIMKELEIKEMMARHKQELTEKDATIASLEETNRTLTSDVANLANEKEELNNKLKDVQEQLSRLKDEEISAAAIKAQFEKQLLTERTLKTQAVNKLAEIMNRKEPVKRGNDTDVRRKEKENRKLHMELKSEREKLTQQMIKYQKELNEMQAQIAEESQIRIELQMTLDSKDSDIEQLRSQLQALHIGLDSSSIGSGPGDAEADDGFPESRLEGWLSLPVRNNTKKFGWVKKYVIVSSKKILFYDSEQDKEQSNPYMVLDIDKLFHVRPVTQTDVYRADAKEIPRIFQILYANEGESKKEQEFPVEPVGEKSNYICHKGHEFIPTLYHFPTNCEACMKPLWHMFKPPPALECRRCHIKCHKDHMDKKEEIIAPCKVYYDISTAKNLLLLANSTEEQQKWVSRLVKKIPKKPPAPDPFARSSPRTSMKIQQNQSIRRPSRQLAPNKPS
row,SMILES,inhibition
1,COc1ccc(OC)c(NC(=O)CN2CCN(C(=O)c3ccco3)CC2)c1,0.1%
2,COc1ccc2[nH]c3ccc(OC)cc3c2c1,5.6%
3,N#CCCN1CCN(S(=O)(=O)c2ccc(S(=O)(=O)NC3CC3)cc2)CC1,1.7%
4,CCOc1ccc2[nH]c(=O)c(CN(CCCO)C(C)=O)cc2c1,-4.4%
5,CCSc1ncnc2c(C#N)c3n(c12)CCCCC3,3%
6,CCn1c(CSc2ncccn2)nnc1SCC(=O)N1c2ccccc2CC1C (centres undefined),1.2%
7,COc1cccc(N2CCN(C(=O)C3CCCN(S(=O)(=O)c4cnc[nH]4)C3)CC2)c1 (centres undefined),3.3%
8,CCCC(=O)N1CCc2[nH]c3ccccc3c2C1,14.9%
9,COc1cccc(-c2nn(C)c3sc(C(=O)N4CCN(c5ccccc5)CC4)cc23)c1,6.1%
10,CCCCCCn1c(SCC(=O)c2ccccc2)nc2c1c(=O)[nH]c(=O)n2C,6.3%
11,Cc1nnc(NC2=NCCCCC2)o1,-0.7%
12,COc1ccc(N=Cc2c(O)[nH]c3ccccc23)cc1OC,36.8% (active)
13,CNC(=O)C1CC(=O)N(Cc2ccc3c(c2)OCO3)C(=Nc2ccc(F)cc2)S1 (centres undefined),-7.4%
14,COCCN1C(=O)c2oc3c(C)cc(C)cc3c(=O)c2C1c1cccc(O)c1 (centres undefined),-3%
15,O=C(c1ccco1)N1CCN(C(=O)C2CC(c3ccc(F)cc3)=NO2)CC1 (centres undefined),1.1%
16,COc1ccccc1N(CC(=O)N1CCCCC1)S(=O)(=O)c1ccccc1,5.5%
17,Cc1cc(C(=O)CC#N)c(C)n1CC(F)(F)F,3.3%
18,O=C(Nc1nc(-c2ccc3c(c2)OCO3)cs1)c1ccncc1,-1.2%
19,Cc1ccc(N(CC(O)CN2CCCC2)S(=O)(=O)c2ccccc2)cc1 (centres undefined),1.4%
20,CCn1c(SCC(=O)Nc2cc(C)c(Cl)cc2OC)nnc1-c1ccco1,3.2%
21,CCOC(=O)CSc1nnc(NC(=O)c2cccc(S(=O)(=O)N3CCCC3)c2)s1,-2.8%
22,CCOc1ccccc1N(CC(=O)NC1CCCCC1)C(=O)CCCC(=O)Nc1ccccn1,4.8%
23,CCOCCCNC(=O)c1c[nH]c2cc(C)ccc2c1=O,-0.3%

row,SMILES,inhibition
1,O=C(CN1CCOCC1)Nc1cc(Cl)ccc1Cl,2.5%
2,C=CCn1cnc2scc(-c3ccccc3)c2c1=O,1.2%
3,OCCNCCCCOc1ccccc1F,5.9%
4,O=C(NCc1ccco1)C1CCCN(S(=O)(=O)c2cnc[nH]2)C1 (centres undefined),3.2%
5,COc1cc2c(cc1NC(=O)CN1CCN(S(=O)(=O)c3ccc(F)cc3)CC1)oc1ccccc12,3.5%
6,COc1ccc(CCNC(=O)CCCCn2c(=O)[nH]c3ccccc3c2=O)cc1OC,4.9%
7,Cc1nc(-c2ccc(NC(=O)c3cccs3)cc2)cs1,-25%
8,CCOC(=O)CC1=CC(=O)Nc2ccccc2N1,7.2%
9,CC(C)Cc1ccc(S(=O)(=O)N2CCN(C(=O)c3ccco3)CC2)cc1,8%
10,CCN(CC(=O)NCc1cccs1)c1nnnn1-c1ccccc1,-4.6%
11,O=C(Nc1nc(-c2ccncc2)cs1)C1COc2ccccc2O1 (centres undefined),114% (active)
12,C[C@H](NC(=O)NCCc1ccccc1)C(=O)O,4.7%
13,Cc1oc(CC(C)C)c(CN2CCCC2)c1C(=O)O,0.9%
14,O=S(=O)(Nc1ccccn1)c1ccc(Oc2ccccc2)cc1,-6.5%
15,CCN(CC)C(=O)CSc1nnc(-c2ccc(S(=O)(=O)NCc3ccccc3Cl)cc2)o1,1.9%
16,CC(C)OC(=O)C(C#N)c1nc2ccccc2nc1N1CCN(Cc2ccc3c(c2)OCO3)CC1 (centres undefined),3.1%
17,CCNS(=O)(=O)c1ccc(NC(=O)Nc2cccc(OC)c2)cc1,2.5%
18,CCN1CCN(Cc2nc3c(c(=O)n(C)c(=O)n3C)n2CC(=O)c2ccccc2)CC1,-1.1%
19,COc1ccccc1CNC(=O)Cn1cc2c(n1)CCCC2,2.7%
20,Cc1ccc(S(=O)(=O)N2CCCC2C(=O)NCc2ccco2)cc1 (centres undefined),-1.2%
21,CN1C(=O)c2ccc(NC(=O)c3c(F)c(F)c(F)c(F)c3F)cc2C1=O,9.3%
22,O=CN1CCN(C2CC(=O)N(c3ccc4c(c3)OCO4)C2=O)CC1 (centres undefined),7%
23,Cc1nn(-c2ccccc2)c(C)c1C(=O)OCC(=O)NC(=O)NC1CCCCC1,1.4%

row,SMILES,inhibition
1,COc1cc(=O)[nH]c(=O)n1C(=O)Cc1ccccc1,-0.6%
2,Cc1nn(-c2ccccc2)c2[nH]c(C(F)(F)F)cc(=O)c12,-0.3%
3,O=C(Nn1cnc2ccccc2c1=O)c1ccc(F)cc1Cl,4.2%
4,Cc1cccc(Cn2c(N3CCN(c4ccccc4)CC3)nc3c2c(=O)n(C)c(=O)n3C)c1,5.3%
5,O=C(c1cccs1)N(C(=O)c1cccs1)c1ccccn1,3.6%
6,CCC(C)(NC(=O)c1ccccn1)C(=O)NC1CCCCC1 (centres undefined),-0.8%
7,CC1CCC(NS(=O)(=O)c2ccc3c(c2)n(C)c(=O)c(=O)n3C)CC1 (centres undefined),3.2%
8,CN(C)Cc1c(O)ccc2occ(C(O)c3ccccc3)c12 (centres undefined),2%
9,O=C(CC1Nc2ccccc2NC1=O)Nc1ccccc1 (centres undefined),3%
10,O=C(NCCCN1CCN(Cc2ccccc2)CC1)C1CCN(S(=O)(=O)N2CCCC2)CC1,2.6%
11,CCC(Sc1nncn1C)C(=O)Nc1nnc(-c2ccc(Cl)cc2)s1 (centres undefined),3.6%
12,CN(C)/C=C1\C=C(c2ccccc2)OC1=O,0.1%
13,NC(=O)C1CCN(C2OC(=O)c3ccccc32)CC1 (centres undefined),7.4%
14,CC(C)OCCCNc1nc2c(c(=O)n(Cc3ccccc3F)c(=O)n2C)n1C,-0.3%
15,O=C(c1ccc(S(=O)(=O)N2CCOCC2)cc1)N1CCN(c2ccccc2)CC1,2.3%
16,Cc1cc(=O)[nH]c(SCC(=O)N2c3ccccc3CC2C)n1 (centres undefined),-3.6%
17,COc1ccc(CNC(=O)c2cc3c(=O)n4ccccc4nc3n(CC3CCCO3)c2=N)cc1 (centres undefined),5.4%
18,CC(=O)Nc1nonc1-c1nc2ccccc2n1Cc1ccccn1,2.3%
19,Cc1cc(Nc2ccccc2)n(CCC#N)n1,4.6%
20,O=C(CSc1ncccn1)NCCc1ccccc1,6.2%
21,CCCCC(=O)N1CC2(C)CN(C(=O)CCCC)CC(C)(C1)C2=O,3.9%
22,CCCOC(=O)Cc1c(O)c2ccccc2[nH]c1=O,1.5%
23,CCCC(=O)Nc1ccc(Cl)c(NC(=O)c2ccc(Br)o2)c1,-0.6%

row,SMILES,inhibition
1,Cc1ccsc1-c1nc(CSCC(=O)NCCN2CCCC2)c(C)o1,-0.8%
2,CC1(C)CC(=O)C=C(NC2CC(C)(C)NC(C)(C)C2)C1,5.7%
3,CC(=O)N1CSCC1C(=O)O (centres undefined),2.3%
4,O=C1CC(N2CCN(C(c3ccccc3)c3ccccc3)CC2)C(=O)N1 (centres undefined),5.5%
5,COc1ccc(N2C(=O)C3CCCN3C2c2cccs2)cc1 (centres undefined),-2.8%
6,Brc1cnc(N2CCCC2)nc1N1CCCCC1,2%
7,CN1C(=O)CC(N2CCN(c3ccccn3)CC2)C1=O (centres undefined),0.7%
8,O=C1CC(c2ccccc2)CC(O)=C1C=NCCN1CCOCC1 (centres undefined),3.3%
9,Fc1ccc(Cn2nnnc2C(c2cccs2)N2CCCCCC2)cc1 (centres undefined),4.1%
10,CC(C)NS(=O)(=O)c1ccc(CCC(=O)N2CCOCC2)cc1,1.3%
11,CS(=O)(=O)c1ccc2nc(NC(=O)C3CCCCC3)sc2c1,6.5%
12,O=C(OCC(=O)N1CCCC1)c1ccco1,3.5%
13,C#CCN1CC(C)/C(=N/O)CC1C (centres undefined),3.7%
14,O=C(CC1Oc2ccccc2NC1=O)NCCCN1CCN(Cc2ccccc2)CC1 (centres undefined),0.1%
15,Cc1noc(C)c1S(=O)(=O)N1CCCC(C(=O)Nc2nccs2)C1 (centres undefined),3.5%
16,CCn1nc(NC(=O)c2ccco2)c2cc3ccc(C)cc3nc21,-4.9%
17,CN1CCN(CC(O)COCc2ccc3c(c2)OCO3)CC1 (centres undefined),5.7%
18,CCOC(=O)C1CCN(C(=O)C2CCN(S(=O)(=O)CC)CC2)CC1,-1.2%
19,O=C(O)CCSc1nnc(-c2ccccc2)n1-c1ccccc1,2.5%
20,COc1cccc(N(CC(=O)NC2CCCC2)C(=O)Cn2nnc(-c3ccc(C)cc3)n2)c1,-2%
21,Cc1nonc1OCCn1nnnc1N,4%
22,Cc1noc(C)c1C(=O)Nc1ccccn1,8.1%
23,CC(=C1C(=O)c2ccccc2C1=O)N1CCN(c2ccccn2)CC1,7.8%

row,SMILES,inhibition
1,O=c1c(-c2ccc3c(c2)OCCO3)c(C(F)(F)F)oc2cc(O)cc(O)c12,-3.1%
2,Cc1cccc(OCc2nnc(SCC(=O)N3CCN(C(=O)c4ccco4)CC3)n2C)c1C,3.2%
3,CCCCC(=O)Nc1ccc2c(c1)OCCO2,-1.9%
4,Cc1ccc(C(=O)NCC2CCCO2)o1 (centres undefined),4.3%
5,Cc1noc(C)c1COC(=O)Cn1c(C)nc2ccccc21,5.1%
6,CCSc1nc(=S)n(CC)c(C)c1C(C)=O,0.9%
7,O=C1CCCC2=C1C(c1cccs1)n1nc(SCc3ccccc3)nc1N2 (centres undefined),2%
8,Cc1ccc2[nH]c(=O)c(COC(=O)c3ccccn3)cc2c1,6.5%
9,C=CCn1c(C)cc(C(=O)CN2C(=O)c3ccccc3C2=O)c1C,2.5%
10,O=C(c1cc(-c2ccccc2O)on1)N1CCCC1,-1.5%
11,CC1=C(C(=O)OCc2ccccc2)C(c2ccco2)n2ncnc2N1 (centres undefined),-9.2%
12,CCOC(=O)NC(C(F)(F)F)(C(F)(F)F)P(=O)(c1ccccc1)c1ccccc1,3.9%
13,CCOc1ccccc1NC(=O)CCc1ccc(C)o1,0.9%
14,CC1(C)C2CCC1(C)C(OC(=O)CCn1ccnc1)C2 (centres undefined),6.6%
15,NC(=O)Cn1c(=O)oc2ccccc21,-2%
16,CS(=O)(=O)N(Cc1nc2sc3c(c2c(=O)[nH]1)CCCC3)C1CCCCC1,-12.6%
17,CCCc1nc(SCC(=O)Nc2ccccc2OC)c2c(=O)n(C)c(=O)n(C)c2n1,1.6%
18,CC1Cc2ccccc2N1C(=O)CSc1nnc(-c2ccc(S(=O)(=O)N3CCCCC3)cc2)o1 (centres undefined),-4.4%
19,Cc1ccc(N2CCN(S(=O)(=O)N(C)C)CC2)cc1Cl,8.1%
20,CCOC(=O)N1CCC(NC(=O)Cn2cc3c(n2)CCCCC3)CC1,9%
21,CCC1(C)N(O)C(C)(C)C(c2ccc(OC)cc2)=[N+]1[O-] (centres undefined),2.5%
22,CCCC(=O)Nc1ccc2c(c1)nc1n2CCSC1,-0.6%
